Screening data as filed in PubChem BioAssay.
DAX1 inh-1 – DAX1 (NR0B1) inhibitors, primary screen, cell-based, HEK293, Gal4-DAX1, luciferase luminescence; HEK293 Gal4-DAX1 luciferase reporter; inhibition, % at 6.75 µM; hit rate 0.99% among 340,000; AID 504766, 2011;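 active = inhibition above the mean over all tested compounds plus 3 SD, cut at about 4.2% in these data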;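 also: inhibition shows as a rise in luminescence from relieved DAX1 repression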
Target sequence (P51843 207-470 limits assumed): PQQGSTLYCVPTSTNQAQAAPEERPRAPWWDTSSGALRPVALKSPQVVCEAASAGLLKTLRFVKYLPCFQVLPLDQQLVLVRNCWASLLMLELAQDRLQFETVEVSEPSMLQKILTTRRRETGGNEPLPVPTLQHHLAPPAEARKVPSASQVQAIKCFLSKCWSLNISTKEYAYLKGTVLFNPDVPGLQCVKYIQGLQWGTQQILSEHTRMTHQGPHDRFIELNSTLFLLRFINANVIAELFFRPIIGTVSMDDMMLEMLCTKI
GAA850 FXN act – FXN promoter activators, primary screen, cell-based, luciferase luminescence, HEK293 lucGAA850. HEK293 lucGAA850 FXN promoter luciferase reporter, 24 h; percent of 10 µM SAHA response. activation, % at 6 µM. hit rate 0.56% among 360,000. AID 540364, 2011;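 active = activation above the average of all compounds screened plus 3 SD, cutoff fixed separately per campaign, cut at about 7.5% in these data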
hgDAF12 agonist – H. glycines DAF-12 receptor agonists, primary screen, cell-based, luminescence, HEK293, GAL4 fusion, UAS-luciferase. Nuclear hormone receptor DAF-12 (Heterodera glycines), GAL4 fusion. HEK293 GAL4-hgDAF12 UAS-luciferase reporter, agonist luminescence; normalized to butyrate control. activation, % at 6.8 µM. hit rate 1.8% among 370,000. AID 687014, 2013;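 active = activation above a cutoff set at the mean of all screened compounds plus 3 SD, cut at about 10% in these data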
DAX1 inh-2 – DAX1 (NR0B1) inhibitors on StAR promoter, primary screen, cell-based, luminescence, SF-1 (NR5A1), full-length DAX-1 | HEK293T StAR-luciferase reporter, SF-1/DAX-1 repression relief | AID 652010, 2013 | inhibition, % at 6.8 µM | hit rate 1.1% among 370,000;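 active = inhibition above the mean over all tested compounds plus 3 SD, cut at about 3.6% in these data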;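 also: higher inhibition means more luminescence from relief of DAX-1 repression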
hcDAF12 agonist – H. contortus DAF-12 nuclear receptor activators, primary screen, cell-based, luminescence, HEK293, lit1-tk-luc reporter. HEK293 hcDAF-12 lit1-tk-luc reporter; 0% DMSO, 100% Δ7-dafachronic acid. activation, % at 6.8 µM. hit rate 1.4% among 370,000. AID 652067, 2013;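 active = activation above the mean of all tested compounds plus 3 SD, cut at about 5.5% in these data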
ssDAF-12 act – S. stercoralis DAF-12 nuclear receptor activators, primary screen, cell-based, luminescence, HEK293, GRIP1 co-expression, lit1-tk-luc | hit rate 1% among 370,000 | AID 652126, 2013 | HEK293 ssDAF-12/GRIP1 lit1-tk-luc reporter; % of 3 µM dafachronic acid response | activation, % at 6.8 µM;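 active = activation above the mean over all tested compounds plus 3 SD, cut at about 0.9% in these data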
Of the large screens only hits and unclear results are named; the others gave an inactive call. Hits are enriched below; roughly 4.5% of the tested compounds scored in any of these assays.

Cc1sc(N/N=C/c2ccco2)nc1-c1ccccc1	ssDAF-12 act 1.4
CCOCc1c(C(=O)N2CCN(CC(=O)Nc3ccc(F)cc3)CC2)oc2ccccc12	ssDAF-12 act 1.2
c1ccc(-c2ccc(C3=Nn4c(nnc4-c4ccccn4)SC3)cc2)cc1	none (no result: DAX1 inh-1, GAA850 FXN act)
COc1ccc2nc(Nc3nc(C)c(C(C)=O)s3)sc2c1	hgDAF12 agonist 12.8
Cc1nc(CCNS(=O)(=O)c2cccs2)cs1	none
Nn1c(SCC(=O)NC2CCCC2)nnc1C(F)(F)F	DAX1 inh-1 5.3
CCOc1ccccc1NC(=O)c1ccc2nc[nH]c2c1	DAX1 inh-1 4.4
COc1ccc(NC(=O)C(OC(=O)CNC(=O)c2ccccc2)c2ccccc2)cc1F (stereo unspecified)	none (no result: DAX1 inh-1, GAA850 FXN act, DAX1 inh-2)
COc1ccc(-c2cc3ccccc3n2CC(O)CN2CCC(C)CC2)cc1 (stereo unspecified)	hcDAF12 agonist 5.7
C=CCN(C(=O)CNC(=O)c1ccco1)C(C(=O)NC1CCCC1)c1cccs1 (stereo unspecified)	none
O=C(COc1ccc(S(=O)(=O)NCc2ccccc2)cc1Cl)NCc1ccccn1	none
O=C1NCCNC1(c1c[nH]c2ccccc12)C(F)(F)F (stereo unspecified)	ssDAF-12 act 1.4
C=C(C)C1(O)OC(=O)C=C1OC (stereo unspecified)	hcDAF12 agonist 6.5
CCCCn1c(=N)n(CC(=O)c2ccc(OC)cc2)c2ccccc21	none (no result: DAX1 inh-1, GAA850 FXN act)
O=[N+]([O-])c1ccccc1/C=C/C=N/N1CCCCC1	DAX1 inh-1 7.3, hgDAF12 agonist 10.9
O=C(/C=C(\Nc1cc(Cl)c(Cl)c(Cl)c1)c1ccccc1)c1ccccc1	ssDAF-12 act 1.5 (no result: DAX1 inh-1, GAA850 FXN act)
O=C(Nc1ccc(NC(=O)C2CC2)cc1)c1ccco1	hgDAF12 agonist 11
Cc1ccccc1C(=O)N1CCC(Oc2cccnc2)CC1	none (no result: DAX1 inh-1, GAA850 FXN act)
COC(=O)c1ccc(CSc2nc3c(c(=O)[nH]2)CCC3)cc1	DAX1 inh-2 3.7 (no result: DAX1 inh-1)
CCOC(=O)c1sc(NCc2ccco2)c(-c2nc3ccccc3s2)c1N	hcDAF12 agonist 6.2
COc1ccccc1/C=C/C=N/NC(=O)c1cnccn1	none
Cc1ccccc1CN1CCCCC(NC(=O)Nc2ccccc2)C1=O (stereo unspecified)	none (no result: DAX1 inh-1, GAA850 FXN act)
CC(c1nc2ccccc2[nH]1)N(C(=O)C1=NNC(=O)CC1)c1ccccc1 (stereo unspecified)	ssDAF-12 act 1.4 (no result: DAX1 inh-1, GAA850 FXN act)
Cn1c(=O)c2c(nc(NCC(O)CO)n2CCc2ccccc2)n(C)c1=O (stereo unspecified)	DAX1 inh-1 5.4
Cc1ccn2cc(-c3ccc(NS(=O)(=O)c4ccccc4)cc3)nc2c1	none
CCn1c(=O)c2cc(C(=O)NCC(OC)OC)sc2c2ccccc21	DAX1 inh-1 6.2
Cc1ccccc1NC(=O)N1CCCC(c2nc(-c3ccc(F)cc3)no2)C1 (stereo unspecified)	none
CCCCNC(=O)O[C@H]1CC[C@@]23CCCN2C(=O)CCC[C@H]3C1	none (no result: DAX1 inh-1, GAA850 FXN act, DAX1 inh-2)
Cc1ccc(C(=O)COC(=O)c2ccco2)cc1C	ssDAF-12 act 1.0
O=C(NNc1ncnc2ccccc12)c1cccc(Cl)c1	DAX1 inh-1 5.8, hgDAF12 agonist 11
O=C(COC(=O)COc1ccccc1[N+](=O)[O-])Nc1ccccc1Br	none
CC(C)(C)C(=O)N1CCC[C@]2(CC[C@H](CCC#N)O2)C1	none (no result: DAX1 inh-1, GAA850 FXN act)
COc1ccc(C=NNc2ccc([N+](=O)[O-])cn2)cc1	hgDAF12 agonist 11.0
Cc1ccc([N+](=O)[O-])cc1NC(=O)C1CCCC1	ssDAF-12 act 5.5
O=C(Nc1ccc(N2CCCC2)c(Cl)c1)c1ccco1	hgDAF12 agonist 12
OCC1CCCN(C(=S)Nc2ccc(Nc3ccccc3)cc2)C1 (stereo unspecified)	DAX1 inh-1 5.7, hgDAF12 agonist 16
Cc1n[nH]c(=S)n1/N=C/c1ccccc1OCc1ccc(Cl)cc1	GAA850 FXN act 8.3
Cc1ccc(NC(=O)c2ccc(Cn3cc(Br)cn3)o2)cc1	none
O=C(NCCc1c[nH]c2ccccc12)OCc1cn(-c2ccc(F)cc2F)nn1	none (no result: DAX1 inh-1, GAA850 FXN act)
Cc1cccc(OCC(=O)Nc2nonc2NC(=O)COc2cccc(C)c2)c1	none
Cc1cc(C)c(-c2nc3ccccc3s2)[nH]1	hcDAF12 agonist 6.3
O=C1N/C(=N/N=C/c2ccco2)SC1Cc1ccccc1 (stereo unspecified)	DAX1 inh-1 5.9
COC(CNC(=O)[C@H](Cc1c[nH]c2ccccc12)NC1(C(=O)NC2CCCCC2)CCCCC1)OC	none (no result: DAX1 inh-1, GAA850 FXN act, DAX1 inh-2)
O=S1(=O)c2ccc(Br)cc2OC[C@@H](c2ccccc2)N1Cc1cn(CCC2OCCCO2)nn1	none (no result: DAX1 inh-1, GAA850 FXN act)
O=[N+]([O-])c1cccc2ccc(/C=C/c3ccc(Cl)cc3)nc12	none
O=C(Nc1ccccc1O)c1ccc2c(c1)C(=O)N(N1C(=O)c3ccccc3C1=O)C2=O	hcDAF12 agonist 5.9, ssDAF-12 act 1.3
O=C(CCNC(=O)c1ccccc1Cl)Nc1ccncc1	none
CCN(CC)C(=O)CCSc1nnc(-c2ccncc2)o1	none
CC(C)(C)N(NC(=O)Nc1ccccc1)C(=O)c1ccccc1Cl	DAX1 inh-1 6.3
CCCC1CCC2(CC1)CCC2OC(=O)Nc1ccc2c(c1)OCO2 (stereo unspecified)	none (no result: DAX1 inh-1, GAA850 FXN act, DAX1 inh-2)
O=C(N[C@@H]1CC[C@H]2SC[C@H](C(=O)O)N2C1=O)OCC1c2ccccc2-c2ccccc21	none (no result: DAX1 inh-1, GAA850 FXN act)
Cc1cc(F)ccc1C(O)c1ncc(-c2ccc3ccccc3c2)[nH]1 (stereo unspecified)	DAX1 inh-2 3.7 (no result: DAX1 inh-1)
O=C(COc1ccccc1)NNc1nc2c(F)cc(F)cc2s1	none
